Paper PMC5540273 (PLoS ONE, 2017)

How the values were obtained:
Details in all cases: concentration: 1 μM, replicates: in singlicate; n = 1
HUNK = test system: HUNK
ICK = test system: ICK
IGF1R = test system: IGF1R
IKK-alpha = test system: T1, IKK-alpha
T1 construct: gene CHUK

IKK-beta = test system: T2, IKK-beta
T2 construct: gene IKBKB

IKK-epsilon = test system: T3, IKK-epsilon
T3 construct: gene IKBKE

INSRR = test system: INSRR
INSR = test system: INSR
IRAK1 = test system: IRAK1
IRAK3 = test system: IRAK3
IRAK4 = test system: IRAK4
ITK = test system: ITK
[1] = test system: JAK1(JH1domain-catalytic)
[2] = test system: JAK1(JH2domain-pseudokinase)
[3] = test system: JAK2(JH1domain-catalytic)
[4] = test system: JAK3(JH1domain-catalytic)
JNK1 = test system: T4, JNK1
T4 construct: gene MAPK8

JNK2 = test system: T5, JNK2
T5 construct: gene MAPK9

JNK3 = test system: T6, JNK3
T6 construct: gene MAPK10

KIT-autoinhibited = test system: KIT-autoinhibited
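Further: KINOMEscan kinase panel screen.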

Row | Structure (SMILES) | %Inh (HUNK) [%] | %Inh (ICK) [%] | %Inh (IGF1R) [%] | %Inh (IKK-alpha) [%] | %Inh (IKK-beta) [%] | %Inh (IKK-epsilon) [%] | %Inh (INSRR) [%] | %Inh (INSR) [%] | %Inh (IRAK1) [%] | %Inh (IRAK3) [%] | %Inh (IRAK4) [%] | %Inh (ITK) [%] | %Inh [1] [%] | %Inh [2] [%] | %Inh [3] [%] | %Inh [4] [%] | %Inh (JNK1) [%] | %Inh (JNK2) [%] | %Inh (JNK3) [%] | %Inh (KIT-autoinhibited) [%]
1 | COc1cc2ncn(-c3cc(OCC4CCCO4)c(C(N)=O)s3)c2cc1OC (centres unmarked) [GSK204607] | 0 | 0 | 6 | 0 | 0 | 24 | 0 | 0 | 0 | 0 | 0 | 5 | 0 | 0 | 1 | 0 | 0 | 17 | 7 | 0
2 | Cn1cncc1-c1ccc2ncnc(Nc3ccc(OCc4ccccc4)cc3)c2c1 [GW320571] | 0 | 0 | 24 | 0 | 0 | 0 | 22 | 3 | 11 | 3 | 2 | 14 | 18 | 22 | 0 | 0 | 18 | 6 | 4 | 0
3 | O=c1cc(N2CCOCC2)nc2n(Cc3cccc(Cl)c3Cl)ccn12 [GSK2286295] | 0 | 3 | 12 | 0 | 25 | 10 | 0 | 5 | 0 | 3 | 0 | 4 | 17 | 0 | 0 | 0 | 1 | 30 | 15 | 0
4 | COC(=O)c1c(-c2ccccc2)c2cc(OC)ccc2c(=O)n1Cc1ccccc1 | 0 | 0 | 0 | 5 | 4 | 0 | 9 | 0 | 11 | 12 | 10 | 9 | 10 | 0 | 0 | 0 | 66 | 68 | 85 | 6
5 | COc1cccc(NC(=O)NC2CCN(c3ccnc(Nc4ccc(F)cc4)n3)C2)c1 (centres unmarked) [GSK1379721] | 13 | 25 | 0 | 0 | 0 | 15 | 0 | 14 | 12 | 0 | 12 | 0 | 7 | 0 | 20 | 0 | 0 | 4 | 0 | 0
6 | CC(C)(C)c1ccc(C(=O)Nc2cn3cc(-c4cccnc4)ccc3n2)cc1 | 0 | 0 | 0 | 21 | 27 | 11 | 7 | 0 | 41 | 30 | 70 | 24 | 0 | 45 | 6 | 2 | 24 | 0 | 5 | 0
7 | O=C(Nc1n[nH]c2cc(-c3cccc(F)c3F)ccc12)C1CC1 [SB-733894] | 0 | 22 | 0 | 0 | 5 | 11 | 0 | 41 | 0 | 10 | 0 | 0 | 0 | 67 | 27 | 18 | 32 | 0 | 1 | 6
8 | COc1cc(Nc2nccc(N3CCC(NC(=O)Nc4cc(C)ccc4C)C3)n2)cc(OC)c1OC (centres unmarked) [GSK1379762] | 0 | 22 | 15 | 21 | 17 | 23 | 9 | 0 | 58 | 73 | 16 | 30 | 5 | 0 | 76 | 0 | 24 | 2 | 11 | 0
9 | Cl.O=C(Nc1cccc(-c2nn3ncccc3c2-c2ccnc(Nc3cccnc3)n2)c1)c1c(F)cccc1F [GSK312879] | 0 | 10 | 25 | 30 | 31 | 0 | 9 | 11 | 28 | 0 | 28 | 15 | 15 | 0 | 23 | 0 | 14 | 18 | 19 | 0
10 | Cl.Oc1ccc(-c2nc(-c3ccccc3)[nH]c2-c2ccncc2)cc1 [SB-428218] | 42 | 3 | 8 | 0 | 0 | 12 | 0 | 3 | 33 | 0 | 18 | 10 | 4 | 36 | 0 | 0 | 2 | 0 | 0 | 18
